Experimental data published in PubChem BioAssay (Tox21).
Results filed as inconclusive are left out. Entries that show only a call come without a potency. The source made the active and inactive calls. Calls follow the shape of the dose curve; as a rule, active = well fitted curve in the direction sought with a large enough effect in the repeat runs; inconclusive = weak or mixed curves; inactive = no such curve, though single readings can be large; an effect the other way counts as inactive or inconclusive.

How the values were obtained:
[1] = qHTS assay to identify small molecule antagonists of the glucocorticoid receptor (GR) signaling pathway - cell viability counter screen (AID 720693); also: nearly all actives have a fitted effect of over 55% in size
[2] = qHTS assay for identifying genotoxic compounds that show differential cytotoxicity against isogenic chicken DT40 cell lines with known DNA damage response pathways - wild type cell line (AID 743012); also: nearly all actives have a fitted effect of over 60% in size
Procedure, shortened: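 Parental DNA repair-proficient DT40 cells, 300 per well, were pre-incubated ~0.5 h at 37 C/5% CO2, pin-dosed with compounds in DMSO, then incubated 40 h. Viability was read as CellTiter-Glo luminescence after 30 min at room temperature.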

[3] = qHTS assay for identifying genotoxic compounds that show differential cytotoxicity against isogenic chicken DT40 cell lines with known DNA damage response pathways - Rad54/Ku70 mutant cell line (AID 743015); also: nearly all actives have a fitted effect of over 60% in size; also: potency is read from the fitted curve at half-maximal effect
[4] = qHTS assay to identify small molecule antagonists of the androgen receptor (AR) signaling pathway using the MDA cell line - cell viability counter screen (AID 743041; also: nearly all actives have a fitted effect of over 45% in size)
Procedure, shortened: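 Same-well cytotoxicity was assessed by CellTiter-Fluor in MDA-kb2 AR-luc cells after 16 h of compound treatment under R1881 agonism.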

[5] = qHTS assay for identifying genotoxic compounds that show differential cytotoxicity against isogenic chicken DT40 cell lines with known DNA damage response pathways - Rev3 mutant cell line (AID 743014); also: nearly all actives have a fitted effect of over 55% in size; also: potency is read from the fitted curve at half-maximal effect
[6] = qHTS assay to identify small molecule antagonists of the androgen receptor (AR) signaling pathway - cell viability counter screen (AID 743033; also: nearly all actives have a fitted effect of over 45% in size)

| SMILES | Potency [1] | Potency [2] | Potency [3] | Potency [4] | Potency [5] | Potency [6] |
| --- | --- | --- | --- | --- | --- | --- |
| C[N+]1(C)CCC(=C(c2ccccc2)c2ccccc2)CC1 | inactive | inactive | inactive | inactive | – | – |
| C[C@@H]1C[C@H]2[C@@H]3CCC4=CC(=O)C=C[C@]4(C)[C@@]3(F)[C@@H](O)C[C@]2(C)[C@@]1(O)C(=O)CO | inactive | – | 55.3 µM (active) | inactive | 0.553 µM (active) | inactive |
| CO/N=C1\CN(c2nc3c(cc2F)c(=O)c(C(=O)O)cn3C2CC2)CC1CN (stereo not drawn) | inactive | – | – | inactive | inactive | inactive |
